In PubChem BioAssay AID1628 (Sanford-Burnham Center for Chemical Genomics, 2009):
Screen size: about 190,000 compounds; about 930 (0.49%) were called active.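 The calls were made as follows: active = z-score of insulin promoter reporter brightness in nuclei below -3 at 5 µM, with at least 500 cells counted; inconclusive = wells with under 500 cells, flagged as toxic or sparse; inactive = the rest.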 Some of the results follow. Results with a measured potency or affinity are listed apart.

Experiment: decrease of insulin promoter-GFP reporter – imaging, high-content screening, mouse beta cells (AID 1628)
Settings: MIN6 insulin promoter GFP reporter, at 5 µM, active compounds read low

z-score, active:
NCCCC[C@@H]1NC(=O)[C@H](CCC(=O)O)NC(=O)c2cc([N+](=O)[O-])cc(I)c2NCC[C@@H](C(N)=O)NC1=O -4.01, COc1ccccc1NC(=O)Cn1cc(C(=O)c2ccco2)c2ccccc21 -4.69, O=C(CSc1nnc(-c2cccs2)o1)N1CCOCC1 -4.31, Cc1nn(C)c(C)c1CNC(=O)c1nn2c(c1Cl)NC(c1cccs1)CC2C(F)(F)F (stereo not given) -4.07, CC1(C)Cc2c(C#N)c(SCC(=O)c3ccccc3)nc(N3CCOCC3)c2CS1 -3.04, Oc1[nH]c2c(Cl)cc(Cl)cc2c1N=NC(=S)NCC1CCCO1 (stereo not given) -3.65, c1ccc2c(c1)oc1c(N3CCN(Cc4ccc5c(c4)OCO5)CC3)ncnc12 -6.44, Cc1cc2oc(=O)cc(CN3CCN(C/C=C/c4ccccc4)CC3)c2cc1O -3.48, Cc1ccc(C(OCC(O)CNC(C)c2ccccc2)c2ccccc2)cc1 (stereo not given) -3.13, Cc1cc(C)c(S(=O)(=O)c2ccccc2C)c(SCC(C)C)n1 -3.18, CCNc1nc(N2CCCC2)nc(N2CCCC2)n1 -3.04, COc1cc(C(Nc2ccc3c(c2)OCO3)C(=O)NC2CCCCC2)cc(OC)c1OC (stereo not given) -3.78, Cc1cccc(C2C3=C(Nc4[nH]n(-c5ccccc5)c(=O)c42)c2ccccc2C3=O)c1 (stereo not given) -4.1, Cc1ccccc1C(=O)Nc1cccc(NC(=O)Cn2cnc3c(=O)n(C)c(=O)n(C)c32)c1 -5.95, Cc1sc2ncnc(N3CCCCC3C)c2c1C (stereo not given) -4.4, CCCOc1ccc(Cn2cnc3ccccc32)cc1 -5.58, NS(=O)(=O)c1ccc(NC(=S)NCc2ccccc2)cc1 -4.47, COc1ccc(-c2[nH]ncc2CN(C)Cc2ccccn2)c(OC)c1 -4.89, O=S(=O)(c1ccc(OCC(O)CN2CCN(c3ccc(F)cc3)CC2)cc1)N1CCOCC1 (stereo not given) -4.17, Cc1c(CNC(=O)c2nn3c(c2Cl)NC(c2ccccc2)CC3C(F)(F)F)cnn1C (stereo not given) -4.22, Cc1ccc(Nc2cc(C)nn2-c2nc(C)cc(=O)[nH]2)cc1 -3.51, CC(C)(C)C1CCc2c(sc(N)c2C(N)=O)C1 (stereo not given) -5.29, NC(=O)c1sc2nccc(Nc3ccccc3)c2c1N -3.42, COc1ccc(C(NC(C)=O)c2ccc3cccnc3c2O)c(OC)c1 (stereo not given) -5.39, O=C(Nc1ccc(F)cc1)NC1CCN(Cc2ccccc2)CC1 -3.27, O=C(Nc1ccc(Cl)cc1)/C(=C/c1ccc([N+](=O)[O-])cc1)c1nc2ccccc2s1 -4.86, CCCN(CCC)S(=O)(=O)c1ccc(C(=O)Nc2nnc(-c3cc(OC)cc(OC)c3)o2)cc1 -4.56, CC(C)(C)c1ccc(Cn2c(=N)n(CC(O)c3ccco3)c3ccccc32)cc1 (stereo not given) -5.45, CC(C)CC(=O)c1c[nH]c(C(=O)NCCc2ccccn2)c1 -3.63, Cc1ccccc1OCc1n(CC(=O)OC2CC(C)CCC2C(C)C)c2ccccc2[n+]1C (stereo not given) -5.14, CN(CCC#N)C(=O)COC(=O)c1ccc(Cl)c(S(N)(=O)=O)c1 -5.92, CCN(CC)S(=O)(=O)c1ccc2oc(C(=O)NCc3ccc(F)cc3)c(C)c2c1 -4.31

z-score, inactive:
CN(C)c1ccc(/C=N/NC(=O)CN(c2ccccc2Cl)S(C)(=O)=O)cc1Br 3.57, CCOc1cc(N(CC)CC)ccc1/C=C(/C#N)c1nc2ccccc2[nH]1 8.11, CCCC1C2CN(C(C)C)CC=C2C(C#N)=C(N)C1(C#N)C#N (stereo not given) 16.1, CC1(C)OC(=O)N(CC(=O)Nc2cccc(C(F)(F)F)c2)C1(C)O (stereo not given) 0.44, COc1ccc(-c2cc(=O)c3cc(OC)ccc3o2)cc1 -0.37, Brc1ccc2oc3c(N4CCOCC4)ncnc3c2c1 -0.34, COc1ccc2c(n1)Sc1nc3ccccc3nc1N2 9.57, O=S(=O)(Nc1cc2nc3ccccc3nc2n1Cc1ccccc1)c1ccc(Cl)cc1 15.3, Nc1c(C(=O)Nc2nccs2)sc2nc(-c3cccs3)cc(C(F)(F)F)c12 5.95, Cc1oc(C)c2c(=O)ccc3c(c12)OC(N)=C(C#N)C3c1ccc(F)cc1 (stereo not given) 3.56, COc1ccc(CN(C(=O)c2ccc(-c3ccccc3)[nH]2)C(C(=O)NC(C)(C)C)c2ccncc2)cc1 (stereo not given) 2.66, N#C/C(=C/c1ccc(N2CCOCC2)o1)c1ccc(Cl)cc1 7.33, COC1OC(CO)C(O)C(O)C1O (stereo not given) -0.58, COCCN(CCOC)Cc1cc(=O)oc2cc3c(cc12)CCC3 3.14, O=[N+]([O-])c1ccc(N/N=C/c2cn(Cc3ccc(F)cc3)c3ccccc23)nc1 4.69, CCOC(=O)CNC(=O)c1cn(C)c(=O)c2cc(OC)c(OC)cc12 3.18, CCCCCn1nc(-c2ccccc2)c2nc3ccccc3nc21 4.99, O=C1S/C(=C\c2ccc(N3CCOCC3)o2)C(=O)N1Cc1ccc(F)cc1 8.79, CCN(CC)c1ccc(C=C(c2nnnn2-c2ccccc2)c2nnnn2-c2ccccc2)cc1 4.4, COc1cccc(OC)c1OCCN(C)C 3.98, Cc1cc(C)cc(-n2c(=O)c3sccc3n(CC(=O)NCc3ccco3)c2=O)c1 4.64, COc1cccc(NC(=O)CSc2nncn2N)c1 0.29, C[N+](C)(C)CCCNC(=O)c1ccc(/C=N/O)nc1 0.8, COc1cc(OC)c(-c2c3cc(O)c(=O)cc-3oc3cc(O)c(O)cc23)cc1OC 11.4, CN(C)c1ccc(/C=C2\N=C(c3ccc(Cl)c([N+](=O)[O-])c3)NC2=O)cc1 4.65, O=[N+]([O-])c1ccc(C2=NN(c3ccccc3)C(c3ccco3)C2)cc1 (stereo not given) 16.5, NCCc1nnc(SCc2ccccc2F)o1 1.04, Cc1cccc2cc3c(N)c(C(=O)N4CCCc5ccccc54)sc3nc12 6.25, CC(=O)c1cc(NC(=O)c2ccc(Cl)cc2)c(=O)oc1/C=C/N(C)C 3.13, CCCN1CC=C2C(C#N)=C(N)C(C#N)(C#N)C(c3cccc(OC)c3OC)C2C1 (stereo not given) 8.86, Cc1cc(/C=N/n2cnnc2)c(C)n1-c1cccc(C(=O)O)c1 4.18, Cc1cc(/C=C2\SC(=S)NC2=O)c(C)n1-c1ccc(O)cc1 3.66, Cc1cccc(NC(=O)Cn2cc([N+](=O)[O-])cn2)n1 2.86, O=C(CN(C1CCCCC1)S(=O)(=O)c1ccccc1)NCc1ccco1 0.65, O=C1Nc2ccc(Br)cc2C12NNc1ccccc1O2 (stereo not given) 14.4, COCCCNc1c2c3c(cccc3[nH]c1=O)C(=O)c1ccccc1-2 13.6, CCC(C(=O)OCC(=O)Nc1cccc(S(=O)(=O)NC2=NCCCCC2)c1)c1ccccc1 (stereo not given) 3.98, CC(C)NC(=O)/C(C#N)=C\c1ccc(N(C)C)o1 11.5, Fc1ccc(C2CC(c3ccco3)=NN2c2ccccc2)cc1 (stereo not given) 3.51, COCCNC(=S)N/N=C/c1ccc(-c2ccc([N+](=O)[O-])cc2)o1 5.22, CN1/C(=C\C=C(/C#N)C(=O)Nc2ccccc2F)C(C)(C)c2ccccc21 7.42, COc1cc(Cl)c(C)cc1NC(=O)CN(C)Cc1cccc(OC)c1OC 3.4, O=C(O)CCCC(=O)Nc1c(F)c(F)c(F)c(F)c1F 0.09, COc1ccc2cc3cc(C(=O)NCc4ccccn4)oc3nc2c1 3.32, O=c1c2ccccc2nc(-c2ccco2)n1/N=C/c1ccco1 2.3, O=C1S/C(=C/c2ccc(N3CCOCC3)o2)C(=O)N1Cc1c(F)cccc1Cl 3.83, O=c1oc2c(CN3CCCCC3)c(O)ccc2cc1-c1nc2ccccc2[nH]1 3.57, CCc1c(C(=O)NC2CCCCC2)[nH]c(C)c1C(C)=O 3.85, O=c1ccc(NS(=O)(=O)c2ccccc2)cn1Cc1ccc(Cl)c(Cl)c1 4.35, Cc1cc(NC(=S)N(Cc2ccc(Br)cc2)Cc2ccc(C(=O)O)cc2)ccc1Cl 3.8, CC(C)CNC(=O)CSc1nnc(-c2cccc(S(=O)(=O)N3CCCCC3)c2)o1 4.75, COc1cc([C@@H]2[C@H]3CN(C)CC=C3C(C#N)=C(N)C2(C#N)C#N)cc2c1OCO2 5.23, CC1CC(C)CN(C(=O)c2cccc3c2-c2ccccc2C3=O)C1 (stereo not given) 3.97, COc1ccccc1-n1c(N)cc(=O)nc1SCC(=O)Nc1cc(C)on1 2.37, COc1ccc(C(=O)/C=C/c2ccc(N(C)C)cc2)c(OC)c1 15.9, COc1cc2c3nnc(-c4ccc(F)cc4)c-3cn(Cc3ccccc3)c2cc1OC 3.81, CCOC(=O)CN1C(=O)S/C(=C/c2ccc(N3CCCCC3)o2)C1=O 5.8, Cc1noc(C)c1S(=O)(=O)N1CCC(C(=O)N2CCN(C3CCCC3)CC2)CC1 3.05, CCn1cc(C(=O)NCCN(C)CCc2ccccc2)c(=O)c2cc(S(=O)(=O)N(C)C)ccc21 3.87, CCCN1C(=O)/C(=C/c2c(N3CCNC(=O)C3CC(=O)OCC)nc3c(C)cccn3c2=O)SC1=S (stereo not given) 12.1, CC(=O)c1cccc(NC(=O)c2c(F)c(F)c(F)c(F)c2F)c1 0.06, CCCNC(=O)Cn1cnc2sc(C(=O)N3CCN(Cc4ccc5c(c4)OCO5)CC3)c(C)c2c1=O 3.66, COc1ccc(C(=S)N2CCCC2)cc1 0.82
